These results are taken from PubChem BioAssay AID2284363 (EPA ToxCast).

The source made the active and inactive calls. The calls were made as follows: active = hit-call score of the fitted dose curve at least 0.9, where 1 is the maximum; inactive = score below 0.9.

In this test the target is Nuclear factor erythroid 2-related factor 2 (Homo sapiens) (UniProt Q16236). Put plainly: ERF_US_NR_hNFE2L2: Eurofins (ERF) Cell Based Nuclear Translocation LeadHunter Assay for human Transcription Factor Keap1-Nrf2 Agonism. The method, then: ERF_US_NR_hNFE2L2 is a cell-based, single-readout assay that uses extracted gene-proteins in a cell-line assay. Measurements were taken 6 hours after chemical dosing in a 384-well plate. See Keap1-Nrf2 Human Transcription Factor Cell Based Agonist Nuclear Translocation Assay, DiscoverX.ERF_US_NR_hNFE2L2 is an assay component calculated from the ERF_US_NR_hNFE2L2 assay. It is designed to measure protein fragment complementation using a type of binding reporter as detected by chemiluminescence with fluorimetry technology.Data from the assay component ERF_US_NR_hNFE2L2 was analyzed at the assay endpoint, ERF_US_NR_hNFE2L2, in the positive analysis fitting direction relative to DMSO as the negative control and baseline of activity. Using a type of binding reporter, gain-of-signal activity can be used to understand changes in binding as they relate to gene NFE2L2. To generalize the intended target to other relatable targets, this assay endpoint is annotated to the dna binding intended target family, where the subfamily is basic leucine zipper.
Nuclear factor erythroid 2-related factor 2 (Homo sapiens), sequence (Q16236 whole entry, looked up, the tested form may be a part): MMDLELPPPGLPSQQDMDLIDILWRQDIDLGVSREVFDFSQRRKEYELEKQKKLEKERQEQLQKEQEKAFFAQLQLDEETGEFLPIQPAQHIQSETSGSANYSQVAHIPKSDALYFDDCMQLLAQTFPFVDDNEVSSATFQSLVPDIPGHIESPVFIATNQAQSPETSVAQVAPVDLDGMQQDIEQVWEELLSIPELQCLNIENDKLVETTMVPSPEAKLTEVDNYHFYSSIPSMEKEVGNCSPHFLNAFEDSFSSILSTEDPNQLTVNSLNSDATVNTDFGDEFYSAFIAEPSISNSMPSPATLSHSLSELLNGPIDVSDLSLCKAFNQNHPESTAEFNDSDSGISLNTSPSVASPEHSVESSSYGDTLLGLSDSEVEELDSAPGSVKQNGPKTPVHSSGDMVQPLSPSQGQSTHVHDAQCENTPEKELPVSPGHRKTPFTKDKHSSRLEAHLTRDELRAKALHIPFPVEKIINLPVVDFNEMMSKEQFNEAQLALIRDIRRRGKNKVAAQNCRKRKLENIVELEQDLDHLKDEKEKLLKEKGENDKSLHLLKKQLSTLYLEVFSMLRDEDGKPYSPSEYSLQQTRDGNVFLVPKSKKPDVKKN
Cells were seeded in a total volume of 20 uL into white walled, 384-well microplates and incubated at 37C overnight prior to testing.For agonist determination, cells were incubated with sample to induce response. […] The results are expressed as a percent efficacy relative to the maximum response of the control ligand.

On to `CC(C)(C)c1cc(O)ccc1O`, for which the concentration at half-maximal activity (AC50) is 12.2 µM (active).

`CCNS(=O)(=O)C(F)(F)C(F)(F)C(F)(F)C(F)(F)C(F)(F)C(F)(F)C(F)(F)C(F)(F)F`: the molecule was classed as inactive.
